Source: a collection of fitness landscapes (doi:10.1126/science.1257360)
In all, about 140,000 sequences were measured (“enrichment ratio after two sorts for PhoP signalling”: median about 0, highest 2% from about 11 on). The sample as a whole holds a higher share of the highest values than the screen did.

B1: PhoQ; a variant is named by its letters at X, in order, P23837 (parent)
chain: MKKLLRLFFPLSLRVRFLLATAAVVLVLSLAYGMVALIGYSVSFDKTTFRLLRGESNLFYTLAKWENNKLHVELPENIDKQSPTMTLIYDENGQLLWAQRDVPWLMKMIQPDWLKSNGFHEIEADVNDTSLLLSGDHSIQQQLQEVREDDDDAEMTHSVAVNVYPATSRMPKLTIVVVDTIPVELKSSYMVWSWFIYVLSANLLLVIPLLWVAAWWSLRPIEALAKEVRELEEHNRELLNPATTRELTSLVRNLNRLLKSERERYDKYRTTLTDLTHSLKTPLXXLQXXLRSLRSEKMSVSDAEPVMLEQISRISQQIGYYLHRASMRGGTLLSRELHPVAPLLDNLTSALNKVYQRKGVNISLDISPEISFVGEQNDFVEVMGNVLDNACKYCLEFVEISARQTDEHLYIVVEDDGPGIPLSKREVIFDRGQRVDTLRPGQGVGLAVAREITEQYEGKIVAGESMLGGARMEVIFGRQHSAPKDE

Variants of: B1
Assay: enrichment ratio after two sorts for PhoP signalling (ratio (wild type AVST 3.29)); higher = more functional
Conditions: with PhoP (E. coli)

Variant | enrichment ratio
TANR | ≤ 0.25
ASAT | 10.1
ASYY | ≤ 0.25
ASAI | 13.2
ASAD | ≤ 0.25
ASRY | ≤ 0.25
ASAA | 13.4
ASAS | 15.3
KSAA | ≤ 0.25
ASAG | 7.21
IFDK | ≤ 0.25
WHPD | ≤ 0.25
CLCS | ≤ 0.25
RQQL | ≤ 0.25
HTYY | ≤ 0.25
MKYY | ≤ 0.25
STYY | ≤ 0.25
NGYY | ≤ 0.25
MEYI | 11
MEYY | 18.8
MKAY | ≤ 0.25
QEYY | 17.4
TGYY | 22.5
QIYY | ≤ 0.25

Variant | enrichment ratio
RGYY | ≤ 0.25
MEAY | 13
MTYY | 0.96
NFDN | ≤ 0.25
RTPI | ≤ 0.25
RQSW | ≤ 0.25
IMCF | ≤ 0.25
EDGY | ≤ 0.25
SVHP | ≤ 0.25
SVAV | 7.92
KFAE | ≤ 0.25
SVHQ | ≤ 0.25
SVHF | ≤ 0.25
SVGR | 1.46
SVSF | 12.6
SVAE | 13.4
SVSQ | 13.4
SVSR | 6.38
SVTR | 8.52
SVMR | 12.6
WQKA | ≤ 0.25
ARFL | ≤ 0.25
KVIR | ≤ 0.25
ADCI | ≤ 0.25

Variant | enrichment ratio
PPMF | ≤ 0.25
RIFK | 1.58
NEIH | ≤ 0.25
TNDC | ≤ 0.25
MKCG | ≤ 0.25
SVVA | 1.32
SVTK | 11.9
SVTI | 12
SVTM | 14.7
SVTG | 13.5
SVLY | 0.677
SVWM | ≤ 0.25
SVPA | ≤ 0.25
SVTS | 7.51
SVHG | ≤ 0.25
SVVG | 6.29
SVPM | 7.47
GRAK | ≤ 0.25
PILY | ≤ 0.25
EHER | ≤ 0.25
QSNR | ≤ 0.25
PYGV | ≤ 0.25
SGYP | ≤ 0.25
IIGH | ≤ 0.25

Variant | enrichment ratio
RDSD | ≤ 0.25
SDSG | 0.62
SVWR | ≤ 0.25
KFSG | ≤ 0.25
NVCC | ≤ 0.25
KFAH | ≤ 0.25
NVAH | ≤ 0.25
SVTC | 3.84
SVSG | 13.4
SVAH | 12.7
SVMG | 5.71
SVCC | 16.1
SVMH | 22.9
RVAP | ≤ 0.25
WQNE | ≤ 0.25
LLNR | ≤ 0.25
TAVV | 1.05
ARNK | ≤ 0.25
QMLS | ≤ 0.25
SVCS | 8.61
SVSK | 12.7
SVPI | 5.93
SVCI | 10.4
PVNG | ≤ 0.25

Variant | enrichment ratio
SVTH | 11.9
SVNG | 12.5
SVWI | ≤ 0.25
SVCG | 13.3
SVNH | 3.33
LCNG | ≤ 0.25
SVSH | 10.5
KLIS | ≤ 0.25
NRHS | ≤ 0.25
GGDF | ≤ 0.25
FHQD | ≤ 0.25
IWVM | ≤ 0.25
HEVP | ≤ 0.25
SVCH | 12.5
SVMQ | 15.2
SVMS | 8.47
SRSF | ≤ 0.25
SVMV | 9.33
SLSF | 11.7
SQSF | 7.01
KFCH | ≤ 0.25
SVCF | 4.45
MQII | ≤ 0.25
RDEG | ≤ 0.25

Variant | enrichment ratio
FSHY | ≤ 0.25
TALR | 3.62
HPIF | ≤ 0.25
AIVH | 15
TEVH | 16.3
WIVH | ≤ 0.25
KSVH | ≤ 0.25
QEVH | ≤ 0.25
AHVH | ≤ 0.25
TSCK | 3.25
TSCS | 14.7
TSVH | 11.7
MEVH | 1.05
KSCS | ≤ 0.25
LCVH | ≤ 0.25
VGWK | ≤ 0.25
ATFQ | 2.02
FKND | ≤ 0.25
AFSM | 0.932
RMFW | ≤ 0.25
STVH | 8.82
KSCV | ≤ 0.25
SSVH | 14.4
FSCV | 9.84

Variant | enrichment ratio
YSCV | 15.6
YSCI | 2.62
YRCV | ≤ 0.25
TSCI | 14.8
TSCE | 8.23
KYVH | ≤ 0.25
KSCI | ≤ 0.25
TSCV | 17.3
TRVP | ≤ 0.25
GWST | ≤ 0.25
PYLQ | ≤ 0.25
FLFH | ≤ 0.25
RFWY | ≤ 0.25
LSFF | 0.737
MSSN | ≤ 0.25
RYDM | ≤ 0.25
PWRP | ≤ 0.25
AMPS | ≤ 0.25
TSCA | 15.2
NSCQ | ≤ 0.25
NSCA | ≤ 0.25
TSCQ | 21.3
FSCT | ≤ 0.25
SLVH | 2.06

Variant | enrichment ratio
SEVH | 17.3
KSCQ | ≤ 0.25
TSCT | 18.9
KSCA | ≤ 0.25
KSCT | ≤ 0.25
SRVH | ≤ 0.25
AGPW | ≤ 0.25
MEVW | ≤ 0.25
DAWH | ≤ 0.25
VVRK | ≤ 0.25
EQCP | ≤ 0.25
QPNQ | ≤ 0.25
MFMV | ≤ 0.25
FTNT | ≤ 0.25
TGEC | 1.95
SFRM | ≤ 0.25
FVEG | ≤ 0.25
FWMV | ≤ 0.25
MDAY | ≤ 0.25
NVLK | ≤ 0.25
MEAT | 17.9
FDAN | ≤ 0.25
MCWN | 16.1
MKAT | ≤ 0.25

Variant | enrichment ratio
MCDN | ≤ 0.25
MCAT | 4.13
MCNL | ≤ 0.25
MMWN | ≤ 0.25
MAAN | 14.7
MCVN | ≤ 0.25
MCAN | 22.5
MAQN | ≤ 0.25
DHKR | ≤ 0.25
LPWC | ≤ 0.25
DVVV | ≤ 0.25
VKNA | ≤ 0.25
RHPV | ≤ 0.25
YEDC | ≤ 0.25
NEIN | ≤ 0.25
MDAT | 25.1
TEAN | 29.6
MEIN | 11.2
QEAN | 2.7
MDNT | ≤ 0.25
MKAN | ≤ 0.25
TEIN | 5.99
MFAN | ≤ 0.25
MDIN | ≤ 0.25

Variant | enrichment ratio
MEAN | 32.4
MDLT | ≤ 0.25
IEYH | ≤ 0.25
FRYS | ≤ 0.25
FLVW | ≤ 0.25
QNFD | ≤ 0.25
NIAV | ≤ 0.25
TLKV | 48.4
SLAV | 9.05
TGAV | 17.1
GTAV | ≤ 0.25
NGAV | ≤ 0.25
LLKV | ≤ 0.25
TLAV | 11.9
KLAV | ≤ 0.25
RGAV | ≤ 0.25
KLKV | ≤ 0.25
GGAV | 23.8
FLFA | 0.339
HVFA | ≤ 0.25
EHCF | ≤ 0.25
FDAV | ≤ 0.25
ADAV | 5.88
TDAV | 11.6

Variant | enrichment ratio
ERLI | ≤ 0.25
VDMS | ≤ 0.25
KYSS | ≤ 0.25
SPSS | ≤ 0.25
SLSS | 6.86
TVSS | 11.6
SRSS | ≤ 0.25
SDSS | 0.569
PLSS | ≤ 0.25
SQSS | 11.6
TLSS | 12
NVSS | ≤ 0.25
SESS | 13.9
VLSS | 0.29
RKAE | ≤ 0.25
AYPP | ≤ 0.25
PNHN | ≤ 0.25
VSWN | ≤ 0.25
ESGC | ≤ 0.25
QYRN | ≤ 0.25
EVDI | ≤ 0.25
PGYQ | ≤ 0.25
YTSS | ≤ 0.25
KQSS | ≤ 0.25

Variant | enrichment ratio
KSSS | ≤ 0.25
FSSS | ≤ 0.25
TTSS | 15.9
TSSS | 14
HVKP | ≤ 0.25
MNYD | ≤ 0.25
VKMD | ≤ 0.25
ISKH | ≤ 0.25
KHQI | ≤ 0.25
HSYE | ≤ 0.25
AESS | 16.3
AEVA | ≤ 0.25
AENK | ≤ 0.25
AEVS | 16.2
AESQ | 4.68
AEVK | ≤ 0.25
AEVE | 7.98
AETC | 36.7
AEKC | ≤ 0.25
AETH | 0.824
AEVI | 17.5
AEVY | 6.64
QGNI | ≤ 0.25
WYRH | ≤ 0.25

Variant | enrichment ratio
EKKS | ≤ 0.25
RHGF | ≤ 0.25
REAM | ≤ 0.25
PMYC | ≤ 0.25
VLES | ≤ 0.25
QQHF | ≤ 0.25
GTWR | ≤ 0.25
KCDP | ≤ 0.25
VWMG | ≤ 0.25
AIVF | 2.34
AETA | 5.73
AETI | 16.8
AEVF | 14.3
QEVF | ≤ 0.25
MEVL | 11.6
NEVL | ≤ 0.25
MAVL | 2.43
AEVG | 6.84
AETD | ≤ 0.25
AEVC | 14.6
